Assay outcomes: PubChem BioAssay, several laboratories
Sampled rows, rich in hits. Any-hit rate of the full collection: about 2.4%.
APOBEC3G inh – APOBEC3G DNA deaminase inhibitors, primary screen, biochemical, fluorescence, single-stranded DNA substrate, uHTS | 330,000 compounds, 0.28% hits | inhibition, % at 20 µM | DNA dC->dU-editing enzyme APOBEC-3G (Homo sapiens), Q9HC16 | recombinant A3G, ssDNA deamination FAM/TAMRA fluorescence;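 active = inhibition of at least 40% at 20 µM, with no more than 30% in the related APOBEC3A deaminase screen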;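 note: plate controls were DMSO wells with A3G for no effect and wells lacking A3G enzyme for full effect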
NRP1-CendR mod – modulators of CendR peptide binding to NRP-1, primary screen, biochemical, fluorescence polarization, uHTS; Neuropilin-1 (Homo sapiens), O14786; FAM-RPARPAR peptide binding to NRP-1; inhibition, % at 25 µM; 360,000 compounds, 0.85% hits; AID 602438, 2012;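 active = inhibition or corrected inhibition above about 18%, plus a signal ratio from 0.5 to 1.5, limit read from the data, passing the limit was not always enough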
A3A deaminase – APOBEC3A ssDNA deaminase inhibitors, primary screen, selectivity assay for APOBEC3G inhibitor project, biochemical, FAM/TAMRA oligo cleavage fluorescence. DNA dC->dU-editing enzyme APOBEC-3A (Homo sapiens), P31941. recombinant A3A, FAM/TAMRA ssDNA deamination fluorescence. inhibition, % at 20 µM. 330,000 compounds, 0.41% hits;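 active = at least 40% inhibition at 20 µM here, with at most 30% in a related deaminase screen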;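 note: plate controls were A3A with DMSO for no effect and wells lacking A3A enzyme for full effect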
ADAM10 inh – human ADAM10 inhibitors, primary screen, biochemical, QFRET, HTS; Disintegrin and metalloproteinase domain-containing protein 10 (Homo sapiens), O14672; recombinant ADAM10, EDANS/DABCYL FRET peptide cleavage, 3 h; inhibition, % at 7 µM; 370,000 compounds, 0.62% hits;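 active = inhibition above a per-campaign cutoff equal to the mean of compounds falling between control-based bounds plus 3 SD, cut at about 20% in these data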;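 note: 0% = DMSO wells while the 100% control is not disclosed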
Target sequence (O14672 214-748 limits assumed): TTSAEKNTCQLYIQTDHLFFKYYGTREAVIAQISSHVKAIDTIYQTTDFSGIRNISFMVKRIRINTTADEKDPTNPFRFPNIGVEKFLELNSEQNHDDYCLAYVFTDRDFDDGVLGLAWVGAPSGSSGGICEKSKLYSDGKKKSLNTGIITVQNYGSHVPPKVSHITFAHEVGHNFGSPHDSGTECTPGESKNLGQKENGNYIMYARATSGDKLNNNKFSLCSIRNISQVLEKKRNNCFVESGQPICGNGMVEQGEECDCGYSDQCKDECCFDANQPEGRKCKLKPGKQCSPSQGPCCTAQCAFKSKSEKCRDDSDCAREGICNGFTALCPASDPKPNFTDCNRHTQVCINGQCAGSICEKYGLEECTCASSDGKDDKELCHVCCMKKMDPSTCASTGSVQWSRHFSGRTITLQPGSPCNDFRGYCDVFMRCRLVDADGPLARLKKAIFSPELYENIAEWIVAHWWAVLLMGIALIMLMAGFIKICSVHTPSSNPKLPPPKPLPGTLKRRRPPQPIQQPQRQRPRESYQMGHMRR
ADAM17 inh – ADAM17 inhibitors, primary screen, biochemical, QFRET; 370,000 compounds, 0.83% hits; inhibition, % at 6.95 µM; recombinant ADAM17, EDANS/DABCYL FRET peptide cleavage;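 active = inhibition above the mean of compounds lying between control limits plus 3 SD, set per campaign, cut at about 8.5% in these data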;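 note: 0% = DMSO-only wells as the low control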
APOBEC3A confirm – APOBEC3A deaminase inhibitors, retest, confirmation, selectivity assay for APOBEC3G inhibitor project, biochemical, single concentration, fluorescence readout | shares compounds with A3A deaminase | recombinant A3A, ssDNA deaminase UDG fluorescence assay | inhibition, % at 20 µM | 1,400 compounds, 63% hits;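 active = inhibition reaching a set limit, 80% of the first screen's cutoff, at 20 µM in any replicate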;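 note: plate controls were DMSO wells with A3A for no effect and wells lacking A3A enzyme for full effect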
UDG ctr A3A – E. coli UDG inhibitors, confirmation, counter-screen for APOBEC3A inhibitor project, biochemical, single concentration, fluorescence, FAM/TAMRA oligo. shares compounds with A3A deaminase. UDG counterscreen, FAM/TAMRA uracil oligo fluorescence. inhibition, % at 20 µM. 1,000 tested, under 10 active; call rule not given here
The depositor's hits bear a star.

`CC(C)(CNC(=O)c1ccc(NS(=O)(=O)c2ccc(F)cc2)cc1)N1CCOCC1` gave APOBEC3G inh -2.1, NRP1-CendR mod -6.5, A3A deaminase -2.3, ADAM10 inh -5.1 and ADAM17 inh -4.5.
Screening CC(=O)[C@]1(O)Cc2c(O)c3c(c(O)c2[C@@H](O[C@H]2C[C@H](N)[C@H](O)[C@H](C)O2)C1)C(=O)c1ccccc1C3=O returned APOBEC3G inh 19.7, A3A deaminase 40.7*, APOBEC3A confirm 46.4* and UDG ctr A3A -1.6.
CC1=CC(C)C(C[N+]2(C)CCCCC2)C(C)C1 (stereo not given) was read as APOBEC3G inh 13.3, NRP1-CendR mod 1.9, A3A deaminase 57.7*, ADAM10 inh -6.5, ADAM17 inh -2.2, APOBEC3A confirm 56.0* and UDG ctr A3A -3.2.
Screening CC1(C)Oc2ccc(C(=O)NCCCN3CCCC3)cc2NC1=O returned ADAM10 inh 2.1 and ADAM17 inh 1.3.
`CCCCC[C@H](C)N1C[C@@H](COCc2ccccc2)Oc2cc(N3CC[C@@H](O)C3)ccc2S1(=O)=O` gave NRP1-CendR mod 4.5, ADAM10 inh 7.1 and ADAM17 inh 6.7.
`COn1cnnc1-c1ccccc1` gave APOBEC3G inh 17.5, NRP1-CendR mod -9.6, A3A deaminase 47.1*, ADAM10 inh 1.3, ADAM17 inh -0.1 and APOBEC3A confirm 6.4.
`CCOC(=O)c1ccc2c(c1)n(CC)c(/C=C/N(C)c1ccccc1)[n+]2CC` gave APOBEC3G inh 16.8, NRP1-CendR mod 1.1, A3A deaminase 57.4*, ADAM10 inh 3.8, ADAM17 inh 1.0, APOBEC3A confirm 78.6* and UDG ctr A3A 2.6.
Screening C=CCNC(=O)c1ccccc1NC(=O)c1ccccc1N(C)S(C)(=O)=O returned APOBEC3G inh 5.2, NRP1-CendR mod 3.5, A3A deaminase 44.4*, ADAM10 inh -4.4, ADAM17 inh -1.7 and APOBEC3A confirm 3.8.
Screening COc1cc2ccc3c(CCN(C)C)cc(OC)c(OC)c3c2cc1OC returned APOBEC3G inh 18.6, NRP1-CendR mod -1.3, A3A deaminase 54.8*, ADAM10 inh -10.4, ADAM17 inh -5.0 and APOBEC3A confirm 22.8.
Screening CCn1c2ccccc2c(=O)c2ccccc21 returned APOBEC3G inh 16.5, NRP1-CendR mod -9.2, A3A deaminase 64.4*, ADAM10 inh inactive, ADAM17 inh -427.9 and APOBEC3A confirm 18.5.
`CCN(CC)c1ccc2nc3ccc(N)cc3[n+](-c3ccccc3)c2c1` gave APOBEC3G inh 11.0, NRP1-CendR mod 9.0, A3A deaminase 16.7, ADAM10 inh -11.2 and ADAM17 inh 0.6.
CCC(=O)Nc1cccc(C2=NOC3(C2)C[C@@H](C(N)=O)N(C(=O)c2ccccc2C(=O)c2ccccc2)C3)c1 (stereo not given in full) was read as APOBEC3G inh -3.4, NRP1-CendR mod -8.8, A3A deaminase -4.3, ADAM10 inh -11.2 and ADAM17 inh -4.7.
For CC(=O)c1c(COC(=O)c2cccnc2)nc2ccccc2[n+]1[O-] the results were APOBEC3G inh 20.4, NRP1-CendR mod 1.9, A3A deaminase 58.2*, ADAM10 inh -7.5, ADAM17 inh -5.2, APOBEC3A confirm 75.7* and UDG ctr A3A 0.2.
Screening C=CCN=C1N[C@@H](c2cccc(C(F)(F)F)c2)C(C(=O)OC)=C(C)N1CC returned APOBEC3G inh 6.8, NRP1-CendR mod 14.9, A3A deaminase 49.9*, ADAM10 inh -0.3, ADAM17 inh -0.4, APOBEC3A confirm 71.2* and UDG ctr A3A -2.0.
Screening CCc1ccc(CCNC(=O)OCCCN2CCC3(CCC(C)CC3)C2=O)cc1 (stereo not given) returned ADAM10 inh 4.2 and ADAM17 inh 0.0.
